Laboratory results taken from ChEMBL document CHEMBL1201862, “PubChem BioAssay data set” (2004).
Screen size: about 57,000 sequences; about 4,100 (7.2%) were called active. Cut-off read from the data, not from the text of the source: active = GI50 up to about 1.1 µM and inactive = higher. The list is a sample of the results. Entries with a potency or affinity are not part of this list.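 Cultured in 96-well plates, cells were exposed to test compound for 48 hours across five concentrations. GI50 is the concentration that inhibits growth by half.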

The substances below were run on COLO 205 (assay: NCI tumour cell line growth inhibition, 48 h).

Substance	GI50
[Bis(aminomethyl)pentamethylenesilane]dichloropaltinum(II), CHEMBL2146202	2.07 µM
[Bis(aminomethyl)tetramethylenesilane]tetrachloropaltinum(IV), CHEMBL2146189	8.51 µM
[Bis(aminomethyl)dimethylsilane]dichloroplatinum (II), CHEMBL2146201	24.3 µM
cis-Bis[[(trimethylsilyl)methyl]amino]tetrachloroplatinum(IV), CHEMBL2146191	2.07 µM
[Bis(aminomethyl)tetramethylenesilane]dichloropaltinum(II), CHEMBL2146205	20.1 µM
[Bis(aminomethyl)pentamethylenesilane]tetrachloropaltinum(IV), CHEMBL2146204	1.53 µM
[Bis(aminomethyl)ethylmethylsilane]tetrachloroplatinum(IV), CHEMBL2146192	5.15 µM
mu-(1,7-nanodiamine-N,N')bis-(cis-aminedichloroplatimum (II)), CHEMBL2146215	6 µM
[Bis(aminomethyl)dimethylsilane]tetrachloroplatinum(IV), CHEMBL2146190	11.6 µM
[Bis(aminomethyl)diethylsilane]tetrachloroplatinum(IV), CHEMBL2146203	11.9 µM
CISPLATIN, CHEMBL11359	13.4 µM
